Experimental data from PubChem BioAssay (NCATS).
Inconclusive results are not listed. A call without a number means that no potency is given here. Calls of active or inactive are those of the source. Unless noted, calls follow the shape of the dose curve; as a rule, active = well fitted inhibition curve with a large enough effect; inconclusive = small, poorly fitted or top-dose-only effect; inactive = flat fitted curve, though single readings scatter.

Columns and labels:
[1] = P-glycoprotein substrates identified in KB-8-5-11 adenocarcinoma cell line, qHTS therapeutic library screen (AID 1346987); also: nearly all actives have a fitted effect of over 65% in size; also: potency is read from the fitted curve at half-maximal effect
How it was run: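 Luminescence from CellTiter-Glo, read 5 min after addition, quantified survival of KB-8-5-11 (P-gp-overexpressing) cells exposed to compounds for 72 h. AC50 was derived from concentration-response curves.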

[2] = qHTS for Inhibitors of the Functional Ribonucleoprotein Complex (vRNP) of Lassa (LASV) Arenavirus: Viability assay - alamar blue signal for LASV Primary Screen (AID 1347083; calls by dose curve; tested in HEK293 reporter line; also: nearly all actives have a fitted effect of over 80% in size; also: potency is read from the fitted curve at half-maximal effect)
[3] = qHTS for Inhibitors of the Functional Ribonucleoprotein Complex (vRNP) of Lymphocytic Choriomeningitis Arenaviruses (LCMV): Viability assay - alamar blue signal for LCMV Primary Screen (AID 1347085; calls by dose curve; tested in HEK293 reporter line; also: nearly all actives have a fitted effect of over 80% in size; also: potency is read from the fitted curve at half-maximal effect)
[4] = biological target: Nucleoprotein (Lymphocytic choriomeningitis virus (strain Armstrong)) (UniProt P09992); assay: qHTS for Inhibitors of the Functional Ribonucleoprotein Complex (vRNP) of Lymphocytic Choriomeningitis Arenaviruses (LCMV): LCMV Primary Screen - GLuc reporter signal (AID 1347086; calls by dose curve; also: nearly all actives have a fitted effect of over 70% in size; also: potency is read from the fitted curve at half-maximal effect)
Sequence of Nucleoprotein (Lymphocytic choriomeningitis virus (strain Armstrong)) (P09992 whole entry, looked up): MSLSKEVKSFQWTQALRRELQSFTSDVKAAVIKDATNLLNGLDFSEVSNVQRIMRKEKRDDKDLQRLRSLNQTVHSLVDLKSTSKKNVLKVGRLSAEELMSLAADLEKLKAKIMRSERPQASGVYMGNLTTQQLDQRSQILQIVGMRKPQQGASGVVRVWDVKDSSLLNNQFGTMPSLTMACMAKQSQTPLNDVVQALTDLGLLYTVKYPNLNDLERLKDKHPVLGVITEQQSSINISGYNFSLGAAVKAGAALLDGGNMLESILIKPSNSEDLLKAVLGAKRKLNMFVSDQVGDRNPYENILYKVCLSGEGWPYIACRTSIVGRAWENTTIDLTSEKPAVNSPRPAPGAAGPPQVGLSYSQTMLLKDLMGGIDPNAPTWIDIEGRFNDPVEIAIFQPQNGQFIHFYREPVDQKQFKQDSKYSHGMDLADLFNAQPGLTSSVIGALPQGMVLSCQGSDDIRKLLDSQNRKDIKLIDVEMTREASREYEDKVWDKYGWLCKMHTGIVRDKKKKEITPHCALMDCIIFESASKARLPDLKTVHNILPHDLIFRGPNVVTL

[5] = qHTS for Inhibitors of the Functional Ribonucleoprotein Complex (vRNP) of Lassa (LASV) Arenavirus: LASV Primary Screen - GLuc reporter signal (AID 1347082; calls by dose curve; tested in HEK293 reporter line; also: series mostly up to about 57 µM; nearly all actives have a fitted effect of over 60% in size)

SMILES	Potency [1]	Potency [2]	Potency [3]	Potency [4]	Potency [5]
CC(C)(O)C=CC(=O)[C@](C)(O)[C@H]1[C@H](O)C[C@]2(C)[C@@H]3CC=C4[C@@H](C=C(O)C(=O)C4(C)C)[C@]3(C)C(=O)C[C@@]12C	0.118 µM (active)	3.06 µM (active)	9.68 µM (active)	10.9 µM (active)	
CC=C(C)C(=O)O[C@H]1C(C)=C2[C@@H]3OC(=O)[C@@](C)(O)[C@@]3(O)[C@@H](OC(=O)CCC)C[C@](C)(OC(C)=O)[C@@H]2[C@@H]1OC(=O)CCCCCCC	1.87 µM (active)	0.769 µM (active)			
CCCCCCCCCC(CC)c1ccc(S(=O)(=O)O)cc1 (stereo not drawn)	inactive	inactive	inactive	inactive	inactive
COc1nn(CSP(=S)(OC)OC)c(=O)s1	inactive	inactive	inactive		
CC(=O)O[C@@]12CO[C@H]1C[C@H](O)[C@@]1(C)C(=O)[C@H](O)C3=C(C)[C@@H](O)C[C@@](O)([C@@H](OC(=O)c4ccccc4)[C@@H]21)C3(C)C	7.43 µM (active)	13.7 µM (active)	21.7 µM (active)		inactive
CC(=Cc1csc(C)n1)[C@@H]1C[C@H]2O[C@@H]2CCC[C@H](C)[C@@H](O)[C@@H](C)C(=O)C(C)(C)[C@@H](O)CC(=O)O1	0.001 µM (active)	inactive	inactive	inactive	inactive
O=C(N[C@@H](COc1ccc2[nH]c(=O)[nH]c2c1)c1ccccc1)c1cccn(Cc2ccc(F)c(F)c2)c1=O	inactive	inactive	inactive	inactive	inactive
CCCCC(CC)COC(=O)c1ccccc1C(=O)OCC(CC)CCCC (stereo not drawn)	inactive	inactive	inactive	inactive	inactive
